Experimental data taken from PubChem BioAssay (NCI).
The panel holds about 83,000 compounds, 20% with a hit somewhere; the sample as a whole holds those more often.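 Testing used 96-well plates and a 48-hour single-concentration exposure. Example: -40 means 40% of the starting cells died.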 The source made the active and inactive calls. Rule for the calls: active = growth percent below 10; inactive = the rest.

Key:
Test in all cases: NCI-60 one-dose screen, 48 h (100 = growth as untreated, 0 = no growth, -100 = all killed)
Settings in all cases: 10 µM unless noted
HT29 colon = system: HT29 colon
SNB-75 CNS = system: SNB-75 CNS
SNB-19 CNS = system: SNB-19 CNS
U251 CNS = system: U251 CNS
PC-3 prostate = system: PC-3 prostate
SK-MEL-5 melanoma = system: SK-MEL-5 melanoma
LOX IMVI melanoma = system: LOX IMVI melanoma
SK-MEL-28 melanoma = system: SK-MEL-28 melanoma
SK-MEL-2 melanoma = system: SK-MEL-2 melanoma
UACC-62 melanoma = system: UACC-62 melanoma

Measured: growth

CC/C(=C\c1ccc(N(C)C)cc1)c1ccncc1
inactive: HT29 colon 14.6% | SNB-75 CNS 39.2% | SNB-19 CNS 64.5% | U251 CNS 29.3% | PC-3 prostate 65.4% | SK-MEL-5 melanoma 32.5% | LOX IMVI melanoma 41.5% | SK-MEL-28 melanoma 65.4% | SK-MEL-2 melanoma 49.9%

COC(=O)[C@]12CC[C@@H](C)[C@H](C)[C@@H]1C1=CC[C@@H]3[C@@]4(C)C=C(O)C(=O)[C@@]5(C)COC(=C54)C[C@@]3(C)[C@]1(C)CC2
inactive: SNB-75 CNS 12.7%
active: HT29 colon -70.6% | SNB-19 CNS -26.5% | U251 CNS -74.9% | PC-3 prostate -71.2% | SK-MEL-5 melanoma -98.1% | LOX IMVI melanoma -98.8% | SK-MEL-28 melanoma -56.9% | SK-MEL-2 melanoma -62.8%

O=C(OC[C@H]1O[C@H](OC(=O)c2cc(O)c(O)c(OC(=O)c3cc(O)c(O)c(O)c3)c2)[C@H](OC(=O)c2cc(O)c(O)c(OC(=O)c3cc(O)c(O)c(O)c3)c2)[C@@H](OC(=O)c2cc(O)c(O)c(OC(=O)c3cc(O)c(O)c(O)c3)c2)[C@@H]1OC(=O)c1cc(O)c(O)c(OC(=O)c2cc(O)c(O)c(O)c2)c1)c1cc(O)c(O)c(OC(=O)c2cc(O)c(O)c(O)c2)c1
inactive: HT29 colon 33.5% | SNB-75 CNS 53.6% | SNB-19 CNS 36.6% | U251 CNS 22.3% | PC-3 prostate 38% | UACC-62 melanoma 10.6% | SK-MEL-28 melanoma 78.6% | SK-MEL-2 melanoma 80.4%
active: LOX IMVI melanoma 7.17%

CCOC(=O)C1=C(COCCN)NC(C)=C(C(=O)OC)C1c1ccccc1Cl (stereo not given)
inactive: HT29 colon 11.4% | SNB-75 CNS 72.3% | SNB-19 CNS 102% | U251 CNS 52.8% | PC-3 prostate 66.9% | UACC-62 melanoma 60.5% | LOX IMVI melanoma 32.3% | SK-MEL-28 melanoma 75.9% | SK-MEL-2 melanoma 90.2%

COc1cc(/C=C2\COc3ccc(O)cc3C2=O)cc(OC)c1
inactive: HT29 colon 12% | SNB-75 CNS 87% | SNB-19 CNS 50.5% | U251 CNS 30.1% | PC-3 prostate 53.8% | UACC-62 melanoma 62.6% | SK-MEL-28 melanoma 94.4% | SK-MEL-2 melanoma 101%
active: LOX IMVI melanoma -65.5%

CCCCN(CCCC)CCCOC(=O)c1ccc(N)cc1
inactive: HT29 colon 31.4% | SNB-75 CNS 39.1% | SNB-19 CNS 88.7% | U251 CNS 58.5% | PC-3 prostate 97.1% | UACC-62 melanoma 92.3% | LOX IMVI melanoma 64.2% | SK-MEL-28 melanoma 57.5% | SK-MEL-2 melanoma 85.1%

CN(CCOc1ccc(CC2SC(=O)NC2=O)cc1)c1ccccn1 (stereo not given)
inactive: HT29 colon 117% | SNB-75 CNS 96.3% | SNB-19 CNS 105% | U251 CNS 90.7% | PC-3 prostate 105% | UACC-62 melanoma 93.1% | LOX IMVI melanoma 92.8% | SK-MEL-28 melanoma 111%

CCCCCCCCSc1ncnc2c1ncn2CO
inactive: HT29 colon 91% | SNB-75 CNS 75.1% | SNB-19 CNS 94.7% | U251 CNS 74.7% | PC-3 prostate 75.6% | UACC-62 melanoma 92.8% | LOX IMVI melanoma 80.1% | SK-MEL-28 melanoma 101% | SK-MEL-2 melanoma 95.8%

C=C(C)[C@H]1CC/C(C)=C/CC[C@]2(C)O[C@H]2CC/C(COC(C)=O)=C\C1=O
inactive: HT29 colon 115% | SNB-75 CNS 120% | SNB-19 CNS 108% | U251 CNS 101% | PC-3 prostate 94.6% | UACC-62 melanoma 108% | LOX IMVI melanoma 88.1% | SK-MEL-28 melanoma 116%

CCC(CC)NCCCCCNc1cc(OC)cc2cccnc12
inactive: HT29 colon 77.3% | SNB-75 CNS 73.4% | SNB-19 CNS 91.1% | U251 CNS 86.5% | PC-3 prostate 97.3% | SK-MEL-5 melanoma 95.4% | LOX IMVI melanoma 86.3% | SK-MEL-28 melanoma 108% | SK-MEL-2 melanoma 79.8%

Cc1cc2cn3c4cccnc4[nH]c(=O)c3c2cc1C
active: HT29 colon -76.3% | U251 CNS -71.2% | LOX IMVI melanoma -68.5%
inactive: SNB-75 CNS 79.3% | SNB-19 CNS 56.4% | PC-3 prostate 67.7% | UACC-62 melanoma 61.2% | SK-MEL-28 melanoma 86.6% | SK-MEL-2 melanoma 58.2%

Cc1ccsc1/C=C/C1=NCCCN1C
inactive: HT29 colon 99.3% | SNB-75 CNS 102% | SNB-19 CNS 104% | U251 CNS 100% | PC-3 prostate 90.5% | UACC-62 melanoma 106% | LOX IMVI melanoma 95.6% | SK-MEL-28 melanoma 103% | SK-MEL-2 melanoma 92.6%

Clc1cc(Cl)c(OCC#CI)cc1Cl
active: LOX IMVI melanoma -56%
inactive: HT29 colon 10.4% | SNB-75 CNS 87.6% | SNB-19 CNS 108% | U251 CNS 78.9% | PC-3 prostate 75.6% | UACC-62 melanoma 62.8% | SK-MEL-28 melanoma 17.2% | SK-MEL-2 melanoma 75.8%

C[C@@H]1CC[C@H]2[C@@H](C)C(O)O[C@@H]3O[C@]4(C)CC[C@@H]1[C@]32OO4 (stereo not given in full)
inactive: HT29 colon 17.7% | SNB-75 CNS 52.5% | SNB-19 CNS 57.7% | U251 CNS 25.5% | PC-3 prostate 15.1% | UACC-62 melanoma 31% | LOX IMVI melanoma 11.7% | SK-MEL-28 melanoma 78% | SK-MEL-2 melanoma 27%

COc1cc(/C=C2\COc3ccc(O)c(O)c3C2=O)cc(OC)c1
inactive: SNB-75 CNS 26.5% | SNB-19 CNS 11.2% | SK-MEL-28 melanoma 14.1% | SK-MEL-2 melanoma 86.5%
active: HT29 colon 3.57% | U251 CNS -19.3% | PC-3 prostate -3.29% | UACC-62 melanoma -86.3% | LOX IMVI melanoma -66.2%

NS(=O)(=O)c1ccc(NC2=C(Cl)C(=O)c3ccccc3C2=O)cc1
inactive: HT29 colon 105% | SNB-75 CNS 136% | SNB-19 CNS 101% | U251 CNS 97.5% | PC-3 prostate 70.1% | UACC-62 melanoma 96.2% | LOX IMVI melanoma 53.7% | SK-MEL-28 melanoma 124% | SK-MEL-2 melanoma 102%

NNC(=O)NO
inactive: HT29 colon 96% | SNB-75 CNS 85.9% | SNB-19 CNS 108% | U251 CNS 104% | PC-3 prostate 101% | SK-MEL-5 melanoma 105% | LOX IMVI melanoma 97.7% | SK-MEL-2 melanoma 91.1%

O=C(c1ccccc1)c1ccco1
inactive: HT29 colon 103% | SNB-75 CNS 80.3% | SNB-19 CNS 93.1% | U251 CNS 99.1% | PC-3 prostate 95.4% | SK-MEL-5 melanoma 106% | LOX IMVI melanoma 89.8% | SK-MEL-2 melanoma 104%

COc1ccc2c(c1)C(=O)/C(=C/c1ccc([N+](=O)[O-])s1)O2
inactive: SNB-75 CNS 12.2%
active: HT29 colon -22.7% | SNB-19 CNS -5.72% | U251 CNS -50.7% | PC-3 prostate -15.7% | UACC-62 melanoma -48% | LOX IMVI melanoma -24.9% | SK-MEL-28 melanoma -33.9% | SK-MEL-2 melanoma -49.1%

COc1cc(/C=C/C(=O)c2c(-c3ccc(Cl)cc3)nc3sc(C)nn23)cc(OC)c1OC
inactive: HT29 colon 86.6% | SNB-75 CNS 77.3% | SNB-19 CNS 90.8% | U251 CNS 76.4% | PC-3 prostate 53.6% | SK-MEL-5 melanoma 20.9% | LOX IMVI melanoma 61.6% | SK-MEL-28 melanoma 94% | SK-MEL-2 melanoma 44%

Fc1ccc([C@@H]2CCNC[C@H]2COc2ccc3c(c2)OCO3)cc1
inactive: HT29 colon 14.9% | SNB-75 CNS 57.6% | SNB-19 CNS 80.2% | U251 CNS 70.3% | PC-3 prostate 53.6% | UACC-62 melanoma 57.5% | LOX IMVI melanoma 42.9% | SK-MEL-28 melanoma 94.4% | SK-MEL-2 melanoma 83.8%

COc1cc(/C=C/C(=O)c2c(-c3ccc(F)cc3)nc3sc(C)nn23)cc(OC)c1OC
inactive: SNB-75 CNS 10.2% | SNB-19 CNS 84.9% | U251 CNS 21.3% | PC-3 prostate 59.9% | SK-MEL-5 melanoma 27.1% | SK-MEL-28 melanoma 65.7%
active: HT29 colon 6.07% | LOX IMVI melanoma -19.7% | SK-MEL-2 melanoma -26.5%

O=C(/C=C/c1cccnc1)NCCCCC1CCCN(C(=O)c2ccccc2)C1 (stereo not given)
inactive: HT29 colon 32.8% | SNB-75 CNS 87.7% | SNB-19 CNS 53.3% | U251 CNS 43.1% | PC-3 prostate 47.5% | SK-MEL-5 melanoma 61.7% | SK-MEL-28 melanoma 73.1% | SK-MEL-2 melanoma 15.3%

CC(=O)O[C@H]1C(=O)[C@@]2(C)C([C@H](OC(=O)c3ccccc3)[C@]3(O)C[C@H](OC(=O)[C@H](O)[C@@H](NC(=O)c4ccccc4)c4ccccc4)C(C)=C1C3(C)C)[C@]1(OC(C)=O)CO[C@@H]1C[C@@H]2O (stereo not given in full)
inactive: SNB-19 CNS 36.2% | U251 CNS 13.5% | PC-3 prostate 19.7% | UACC-62 melanoma 42.5% | LOX IMVI melanoma 44.3% | SK-MEL-28 melanoma 57.5%
active: HT29 colon 3.07% | SNB-75 CNS -19%

CSc1ccc2c(c1)N(CCC1CCCCN1C)c1ccccc1S2 (stereo not given)
inactive: HT29 colon 21.6% | SNB-75 CNS 34.5% | SNB-19 CNS 75.3% | U251 CNS 34.3% | PC-3 prostate 34.1% | SK-MEL-5 melanoma 23.7% | LOX IMVI melanoma 23.5% | SK-MEL-2 melanoma 88.6%

CCCc1nn(C)c2c(=O)[nH]c(-c3cc(S(=O)(=O)N4CCN(C)CC4)ccc3OCC)nc12
inactive: HT29 colon 99.1% | SNB-75 CNS 104% | SNB-19 CNS 103% | U251 CNS 94.5% | PC-3 prostate 91.1% | UACC-62 melanoma 99.9% | LOX IMVI melanoma 93.9% | SK-MEL-28 melanoma 116%

Oc1ccc(Cc2ccc(O)c(C3CC(c4ccc(Cl)cc4)=NN3)c2)cc1C1CC(c2ccc(Cl)cc2)=NN1 (stereo not given)
inactive: HT29 colon 51% | SNB-75 CNS 36.1% | SNB-19 CNS 29.4% | U251 CNS 12.7% | PC-3 prostate 23.8% | SK-MEL-5 melanoma 24.4% | SK-MEL-28 melanoma 57.7%

CO[C@H]1/C=C/O[C@@]2(C)Oc3c(C)c(O)c4c(O)c(c(/C=N/N5CCN(C)CC5)c(O)c4c3C2=O)NC(=O)/C(C)=C\C=C\C(C)[C@H](O)[C@@H](C)[C@@H](O)[C@@H](C)[C@@H](OC(C)=O)[C@@H]1C (stereo not given in full)
inactive: HT29 colon 107% | SNB-75 CNS 88.7% | SNB-19 CNS 101% | U251 CNS 96.9% | PC-3 prostate 94% | SK-MEL-5 melanoma 90.6% | LOX IMVI melanoma 93.8% | SK-MEL-2 melanoma 113%

O=C1CN(CO)C(=O)CN1CO
inactive: HT29 colon 109% | SNB-75 CNS 94.2% | SNB-19 CNS 101% | U251 CNS 100% | PC-3 prostate 95.4% | UACC-62 melanoma 98.3% | LOX IMVI melanoma 99.7% | SK-MEL-28 melanoma 112% | SK-MEL-2 melanoma 121%
